Screening results as filed in PubChem BioAssay.
Rows were chosen to be rich in hits. Some 3% of all compounds tested hit in one or more screens of this group.
MITF act: MITF TRPM1 promoter activation in melanoma cells. SK-MEL-5 TRPM1-promoter luciferase, 24 h; % of positive control, neutral wells = 0. activation, % at 12.5 µM. 0.75% of 300,000 active. AID 588334;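 active means mean activation of at least 80% with every replicate also reaching 80%; inconclusive means mean reaches 80% but some replicate falls short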
esBAF inh: inhibitors of esBAF chromatin remodeling in mouse ES cells; AID 602393; Bmi1-luciferase knock-in reporter, 24 h; 100% = twice the neutral-well signal; 2% of 350,000 active; reporter increase, % at 12.5 µM; in the data active means activation above about 40%; inconclusive means no clear call, values can overlap the other calls;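 further: a rise in the Bmi1 reporter signal indicates esBAF inhibition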
Wnt bcat act: activators of Wnt/beta-catenin signaling | activation, % at 9.35 µM | Wnt/beta-catenin reporter cell assay, activator, plate reader | 1.2% of 300,000 active; in the data active means activation above about 30%, passing the limit was not always enough; inconclusive means no clear call, values can overlap the other calls
PfHsp90 yeast 2: reduces growth (ATP signal) of yeast expressing P. falciparum Hsp90; S. cerevisiae expressing PfHsp90, BacTiter-Glo ATP, 48 h; yeast lacking PDR1 and PDR3 efflux regulators; inhibition, % at 9.4 µM; 0.32% of 310,000 active;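 active means every replicate shows inhibition above about 80%, whatever the replicate mean, limit read from the data; inconclusive means mean inhibition reaches the set limit but some replicate falls short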
Vif inh: inhibitors of HIV Vif; HEK293T cells, Vif self-association by quenched fluorescence, imaging, 24 h; AID 602346; 0.35% of 340,000 active; inhibition, % at 7.49 µM; in the data active means inhibition above about 50%, passing the limit was not always enough; inconclusive means no clear call, values can overlap the other calls; inactive means below about 31%
N-glyco inh: N-linked glycosylation inhibition; 0.23% of 360,000 active; AID 588692; D54 ERlucT glycosylation luciferase reporter, 24 h; percent of 100 nM tunicamycin response; reporter increase, % at 12.5 µM;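 active means mean luciferase reporter signal, scaled so untreated is 0 and the glycosylation-blocking control 100, at or above a set limit in every replicate; inconclusive means mean reaches the limit but not every replicate does; inactive means mean below the limit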;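 further: luciferase carries N-glycosylation sites so blocking glycosylation raises the light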
Each line names hits and unclear results; the compound was inactive in the other large screens; ! = a repeat was not active.

OC(c1ccccc1)c1ncc(-c2ccc(Cl)cc2)[nH]1 (stereo not given)	esBAF inh 47.5 (no result: MITF act, PfHsp90 yeast 2)
COc1ccccc1N1CCN(CC(=O)c2ccc(F)cc2)CC1	esBAF inh 41.9 (no result: MITF act)
CCOC(=O)COn1c(=O)c(-c2ccc(F)cc2)[n+]([O-])c2ccccc21	none (no result: MITF act)
CCCS(=O)(=O)c1c(S(=O)(=O)CCC)c2c(N)cccn2c1C(=O)c1ccccc1	none
Clc1ccc(CN2CCN(c3ncnc4scc(-c5cccs5)c34)CC2)cc1	none (no result: MITF act)
COc1ccc(C(=O)CN2CCN(c3ccc(F)cc3)CC2)cc1OC	none (no result: esBAF inh, Wnt bcat act)
CN(CC(=O)N1CCCCCC1)S(=O)(=O)c1ccc(F)cc1	esBAF inh 54
CN(Cc1nc(CCc2ccccc2)no1)Cc1cccs1	none (no result: PfHsp90 yeast 2)
COc1ccccc1/C=C/C(=O)NCCC1=CCCCC1	Wnt bcat act 52.7 (no result: esBAF inh)
Cc1nc2cc(N)ccc2n1C1CCCCC1	none (no result: esBAF inh)
CC(C)CN(C(=O)c1cccc([N+](=O)[O-])c1)c1c(N)n(CC(C)C)c(=O)[nH]c1=O	Vif inh 55.9 (no result: MITF act)
Cn1nccc1-c1ccc(C(=O)NCc2ccc(Cl)cc2)c2occc12	esBAF inh 80 (no result: MITF act, Wnt bcat act, PfHsp90 yeast 2)
CC(=O)Nc1cccc(N/C=C(\C=O)c2nc3ccccc3o2)c1	esBAF inh 58
COCCCNCC(=O)Nc1ccc(OC(F)(F)F)cc1	none (no result: Wnt bcat act, Vif inh)
COC(=O)c1ccccc1NC(=O)Cn1cnc2cc(C)c(C)cc21	Vif inh 71
COc1ccc(NC(=O)c2ccc(-c3ccc(C(C)=O)cc3)o2)cn1	esBAF inh 45
Cc1ccc(C2=NN(S(C)(=O)=O)C(c3ccc4c(c3)OCO4)C2)cc1 (stereo not given)	Wnt bcat act 50 (no result: esBAF inh, Vif inh)
O=C(Cn1c(=O)n(CCCCC(=O)NC2CCCC2)c(=O)c2ccccc21)NCCC1=CCCCC1	none
C#CC[N+](C)(C)CCCCCCCC	none (no result: esBAF inh)
CC(C)c1ccc(NC(=O)C2CC3CCC2C3)cc1 (stereo not given)	esBAF inh 57 (no result: MITF act)
Cc1nc2ccc(NC(=O)CSc3ccccc3)cc2s1	MITF act 98.2, esBAF inh 54.4, Wnt bcat act 50.0
CCOC(=O)c1sc(NC(=O)CCCn2nc([N+](=O)[O-])cc2C)c(C(=O)OCC)c1C	none (no result: esBAF inh)
CCSc1nnc([C@H](Cc2ccccc2)NC(=O)OC(C)(C)C)o1	none (no result: Wnt bcat act)
COc1cccc(C2=NOC(C(=O)NCc3ccco3)C2)c1 (stereo not given)	N-glyco inh 29 (no result: Wnt bcat act, Vif inh)
O=C(Nc1ccc(Cl)cc1)Nc1ccc(Br)cn1	MITF act 93.5, esBAF inh inconclusive
S=C(NNc1ccnc2cc(Cl)ccc12)Nc1ccc(Cl)cc1Cl	esBAF inh 49.0
CC(C)C[C@H](NC(=O)CCn1nnc2ccccc2c1=O)C(=O)O	none
COc1ccccc1C(=O)NNC(=S)NC(=O)c1cccs1	PfHsp90 yeast 2 92
O=C(O)c1cccc2c1C(=O)c1ccc(-c3ccc(OC(F)(F)F)cc3)cc1S2(=O)=O	none
CC(C)NC(=O)N1C[C@@H]2[C@H](c3ccccc31)[C@@H](CO)N2C(=O)Nc1ccc(F)cc1	none (no result: MITF act, Wnt bcat act, PfHsp90 yeast 2, Vif inh, N-glyco inh)
COc1cc(C2NC(=O)NC(C)=C2C(C)=O)ccc1O (stereo not given)	none
C/C(N)=C(/C#N)C(=O)CSc1nnc(-c2ccc(OC(F)F)cc2)o1	esBAF inh 65.1!
O=C(c1ccc(-c2ccccc2Cl)o1)N1CCN(S(=O)(=O)c2cccs2)CC1	MITF act 87.3 (no result: esBAF inh)
COCc1nnc(NC(=O)c2ccco2)s1	esBAF inh 45.0 (no result: MITF act, Wnt bcat act, PfHsp90 yeast 2)
S=C(Nc1ccccc1)Nn1cnnc1	none (no result: esBAF inh, Wnt bcat act)
O=C(COc1ccc(Br)cc1Cl)NC(=O)NC1CCCC1	MITF act 93.3, esBAF inh 51.5, Wnt bcat act 38.5
COc1ccc(-c2csc(Nc3ncccn3)n2)cc1C	esBAF inh inconclusive, Wnt bcat act 38
COc1ccc(N2CCN(C(=O)COC(=O)CNC(=O)c3ccc(Cl)cc3Cl)CC2)cc1	none (no result: esBAF inh)
COn1c(=O)c(-c2ccccc2)[n+]([O-])c2ccccc21	Vif inh 51
Cc1cc2nc(-c3cccc(NC(=O)c4ccc(Br)o4)c3)oc2cc1C	none (no result: Wnt bcat act)
Cc1occc1-c1nnc(SCC(=O)Nc2ccccc2)n1Cc1ccccc1	esBAF inh 46 (no result: Wnt bcat act)
CSc1nc2ccc(NC(=O)c3nn(C(C)C)c(=O)c4ccccc34)cc2s1	MITF act inconclusive (no result: esBAF inh, Wnt bcat act)
Cc1c(-c2nc(N)nc(Nc3ccc(F)cc3)n2)oc2ccccc12	esBAF inh 62
COC(=O)c1ccc(N2CCN(CC(=O)c3ccc(-c4ccccc4)cc3)CC2)c([N+](=O)[O-])c1	esBAF inh 48.5 (no result: Wnt bcat act)
Cc1ccc(NCc2ccco2)cc1C	none (no result: esBAF inh)
O=C(Nc1ccccc1)Nc1nnc(Cc2ccccc2F)s1	none (no result: MITF act)
Cc1ccccc1-c1ccc([C@H]2[C@H](CO)N3CCCCN(S(=O)(=O)c4ccc(F)cc4)C[C@@H]23)cc1	none (no result: MITF act, Wnt bcat act, PfHsp90 yeast 2, Vif inh, N-glyco inh)
CCOC(=O)c1cc(OC(=O)c2ccccc2OC)n(-c2ccccc2)n1	Vif inh 77.6 (no result: Wnt bcat act, PfHsp90 yeast 2)
Nc1nc(Nc2ccccc2)nc(N2CCCC2)c1[N+](=O)[O-]	esBAF inh 50
CC1=C(C(=O)Nc2ccccc2)C(c2ccc3c(c2)OCO3)C2=C(CCCC2=O)N1 (stereo not given)	none
O=C(Cc1ccccc1)Nc1ccc(Cl)cn1	none
N#Cc1c(NCCN)nc(-c2ccco2)c2c1CCCC2	N-glyco inh 33 (no result: esBAF inh, Wnt bcat act)
CN(C)/C=C/C(=O)c1ccccc1OCc1cnc(Cl)s1	none (no result: esBAF inh)
COc1ccc2cc(C#N)c(SCC(=O)N3CC(=O)Nc4ccccc43)nc2c1	none (no result: Wnt bcat act)
